Outcome and AC50 data for 39 molecules are collected here from PubChem BioAssay (EPA / NIEHS).

Where “and” joins values, the source holds several entries; their conditions need not be identical. Equal values may be shown once. Some compounds were tested as several samples or in several runs, with calls that do not always agree. Calls of active or inactive are those of the source. The calls were made as follows: active = hit-call score of the fitted dose curve at least 0.9, where 1 is the maximum; inactive = score below 0.9.

In this experiment the target is Aryl hydrocarbon receptor (Homo sapiens) (UniProt P35869). Briefly: ATG_Ahr_CIS: Attagene CIS-FACTORIAL HepG2 Assay for human Aryl Hydrocarbon Receptor (Ahr) (AID 2282930). To be noted: HepG2 AhR cis-factorial reporter transcription; actives raise or lower the signal. The method, then: ATG_CIS is a cell-based, multiplexed-readout assay that uses HepG2, a human liver cell line, with measurements taken at 24 hours after chemical dosing in a 24-well plate.ATG_Ahr_CIS is one of 52 assay component(s) measured or calculated from the ATG_CIS assay. It is designed to make measurements of mRNA induction, a form of inducible reporter, as detected with fluorescence intensity signals by Reverse transcription polymerase chain reaction (RT-PCR) and Capillary electrophoresis technology.Data from the assay component ATG_Ahr_CIS was analyzed into 1 assay endpoint. This assay endpoint, ATG_Ahr_CIS, was analyzed with bidirectional fitting relative to DMSO as the negative control and baseline of activity. Using a type of inducible reporter, measures of mRNA for gain or loss-of-signal activity can be used to understand the reporter gene at the transcription factor-level as they relate to the gene AHR. Furthermore, this assay endpoint can be referred to as a primary readout, because this assay has produced multiple assay endpoints where this one serves a reporter gene function. To generalize the intended target to other relatable targets, this assay endpoint is annotated to the dna binding intended target family, where the subfamily is basic helix-loop-helix protein.
Aryl hydrocarbon receptor (Homo sapiens), sequence (P35869 whole entry, looked up): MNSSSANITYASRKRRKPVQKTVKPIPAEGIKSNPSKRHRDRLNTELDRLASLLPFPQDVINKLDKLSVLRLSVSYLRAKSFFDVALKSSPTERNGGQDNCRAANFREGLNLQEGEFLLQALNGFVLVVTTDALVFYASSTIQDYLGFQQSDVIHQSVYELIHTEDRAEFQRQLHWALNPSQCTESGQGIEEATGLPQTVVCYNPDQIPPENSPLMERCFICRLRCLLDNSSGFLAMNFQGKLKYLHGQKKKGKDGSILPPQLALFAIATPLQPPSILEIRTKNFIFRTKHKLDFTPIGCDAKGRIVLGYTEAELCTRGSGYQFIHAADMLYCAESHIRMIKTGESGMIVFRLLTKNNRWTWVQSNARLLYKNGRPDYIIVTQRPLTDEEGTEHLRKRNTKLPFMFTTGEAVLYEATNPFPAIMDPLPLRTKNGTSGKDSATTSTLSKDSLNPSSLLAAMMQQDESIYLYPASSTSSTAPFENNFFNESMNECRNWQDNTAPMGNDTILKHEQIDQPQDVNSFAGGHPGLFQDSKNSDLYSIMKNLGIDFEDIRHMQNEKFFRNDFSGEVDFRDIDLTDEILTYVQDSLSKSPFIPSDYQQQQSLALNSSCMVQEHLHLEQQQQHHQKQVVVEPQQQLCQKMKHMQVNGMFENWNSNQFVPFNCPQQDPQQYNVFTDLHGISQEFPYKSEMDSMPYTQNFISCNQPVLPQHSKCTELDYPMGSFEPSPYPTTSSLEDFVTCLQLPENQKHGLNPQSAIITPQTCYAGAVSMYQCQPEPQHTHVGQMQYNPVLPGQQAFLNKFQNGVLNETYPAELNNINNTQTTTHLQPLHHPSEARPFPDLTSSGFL
Human liver HepG2 cells are transiently transfected with multiple reporter transcription units (MRTUs) in 6-well plates using FuGene 6 reagent (Roche; 3 ml FuGene/1 mg DNA). The MRTU constructs are regulated by a cis-regulating element (promoter). […] A major difference between the CIS and TRANS system is that in CIS activities of endogenous TFs are measured, whereas the TRANS assay evaluates changes in activities of exogenous, chimeric NR-Gal4 proteins. […] At the end of 24 hour incubation, total RNA was isolated using TriZol reagent (Invitrogen). The isolated RNA is then reverse-transcribed using oligo(dT) primer and Mo-MLV reverse transcriptase (Invitrogen) with DNAse I (Ambion) treatment for 30 min. The one-tenth of the produced cDNA was amplified by PCR using Taq DNA polymerase (Invitrogen) and two reporter sequence-specific primers. The PCR products were fluorescently labeled by primer extension with 6-arboxyfluorescein (6-FAM) 5'-labeled reporter sequence-specific primer (2 min at 95 C, 20 s at 68 C and 10 min at 72 C) and these products were digested with 5U of HpaI (New England Biolabs) for 2h at 37 C. […] The raw capillary electrophoresis data was processed using Attagraph software (Attagene).
With `O=P(OCCCl)(OCCCl)OCCCl`, the outcome was inactive. For the molecule `Nc1ccc(Cc2ccc(N)cc2)cc1`, the call was inactive. The same measure, in the same setting: next, `Cc1ccc(N)cc1`: “inactive”; `[Cl-].[Cl-].[Hg+2]`: “inactive”.

For the molecule `c1ccc(N=Nc2ccccc2)cc1`, the half-maximal activity concentration (AC50) was 125 µM (active). As to `CCCCCOC(=O)c1ccccc1C(=O)OCCCCC`, the molecule was called inactive.

For the molecule `O=[N+]([O-])C(Br)(CO)CO`, the molecule was classed as inactive. On the same count and under the same terms, under `CC(O)CCO` (stereo not given) stands “inactive”. `CC(C)(C)C(O)(CCc1ccc(Cl)cc1)Cn1cncn1` (stereo not given): the AC50 is 52.3 µM (active). Take `OCCCBr`: the result was inactive.

With `O=Cc1ccco1`, the call was inactive. For the molecule `O=C(Nc1ccccc1)c1ccccc1I`, the molecule was called inactive.

As for `[O-][Cl+]O`, the result was inactive.

Regarding `CNC(=O)Oc1cccc2c1OC(C)(C)C2`, the AC50 is 65.6 µM (active). For `Nc1ccc(N=Nc2ccccc2)cc1`, the concentration at half-maximal activity (AC50) was 25.4 µM (active).

On to `CCOc1cccc(C2(N3CCN(c4ccccc4)CC3)CCC(C)CC2)c1` (stereo not given), for which the call was inactive. As to `CCN(CC)N=O`, the outcome was inactive. With `O=C1CCCO1`, the call was inactive.

As to `O=C(N[C@H](c1ccccc1)[C@@H]1CN2CCC1CC2)c1c(Cl)ccc(C(F)(F)F)c1Cl`, the call was inactive.

On to `OCCOCCO`, for which the outcome was inactive. Consider `COP(=S)(OC)SCN1C(=O)c2ccccc2C1=O`, for which the call was inactive. In the case of `c1ccc(C2CO2)cc1` (stereo not given), the call was inactive.

`O=C(Oc1ccc(Br)cc1)N1CCN2CCC1CC2`: the molecule was called inactive.

With `N#CC(Br)(Br)C(N)=O`, the AC50 is 55.2 µM (active). `ClC1=C(Cl)C2(Cl)C3C(Cl)C=CC3C1(Cl)C2(Cl)Cl` (stereo not given): the outcome was inactive. Same read-out and setting: next, `Cc1ccc(N=C=O)cc1N=C=O`: “inactive”.

Regarding `Nc1ccc(Cl)cc1N`, the concentration at half-maximal activity (AC50) is 0.431 µM (active). `Nc1cc(Cl)cc(C(=O)O)c1Cl`: the AC50 is 58 µM (active). Still for that read-out and setting: next, `Cc1cc(N=Nc2ccccc2C)ccc1N`: 2.99 µM (active). As for `C1=Cc2cccc3cccc1c23`, the molecule was called inactive. In the case of `Cc1cccc(N)c1N`, the AC50 was 1.09 µM (active).

In the case of `Nc1ccc(Oc2ccc(N)cc2)cc1`, the molecule was called inactive. Regarding `Clc1ccc(C(c2ccc(Cl)cc2)C(Cl)Cl)cc1`, the outcome was inactive.

On to `COc1cc(C=O)cc2c1[C@H](COC(N)=O)[C@]1(OC(C)=O)ON2C[C@H]2[C@@H]1N2C(C)=O`, for which the AC50 was 0.314 µM (active). As to `COC(=O)c1ccccc1N`, the half-maximal activity concentration (AC50) is 43.8 µM (active). Turning to `C[C@]12C=CC3=C4CCC(=O)C=C4CC[C@H]3[C@@H]1CC[C@@H]2O`, the result was inactive; the concentration at half-maximal activity (AC50) was 19.8 µM (active) and 35.7 µM (active). Take `CC(C)COC(=O)c1ccccc1C(=O)OCC(C)C`: the molecule was called inactive. Take `[As]#[In]`: the AC50 is 65 µM (active). As for `CC(C)(O)c1cnn2c(-c3ccc(F)c(-c4c(F)cccc4C#N)c3)cnc2n1`, the molecule was classed as inactive.

In general, AC50 refers to the concentration at which the activity in the assay is half-maximal.
